Several values for one entry are separate records, joined by “and”; a condition that tells them apart may be missing. Equal values may be shown once. A number with no mark means an inactive call. Activity calls are given as the source filed them. Unless noted, the call rests on the fitted dose curve; in most records, active means well fitted curve in the direction sought with a large enough effect in the repeat runs; inconclusive means weak or mixed curves; inactive means no such curve, though single readings can be large; an effect the other way counts as inactive or inconclusive.

The results in this text go back to PubChem BioAssay (Tox21).

A short description of experiment [1]: qHTS assay for small molecules that induce genotoxicity in human embryonic kidney cells expressing luciferase-tagged ATAD5 - cell viability (AID 651634; calls by dose curve; further: nearly all actives have a fitted effect of over 25% in size; further: potency means the concentration at half of the fitted maximal effect). An outline of the steps:
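HEK293T cells expressing luciferase-tagged ATAD5 were exposed to compound or DMSO for 15.5 hr at 37C, 5% CO2. Viability was then read as live-cell protease activity by CellTiter-Fluor fluorescence after 30 min at 37C.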
A general note: In qHTS, concentration-response curves come from the screen itself.

Experiment [2] is described as follows: qHTS assay for small molecule disruptors of the mitochondrial membrane potential - cell viability (AID 720634; calls by dose curve; further: nearly all actives have a fitted effect of over 20% in size; further: potency means the concentration at half of the fitted maximal effect). An outline of the steps:
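HepG2 cells seeded overnight at 37 C, then exposed to compound or DMSO for 1 hr at 37 C, 5% CO2. m-MPI dye added, then CellTiter-Glo for 30 min at room temperature; viability read as ATP luminescence.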

Experiment [3] is described as follows: qHTS assay to test for compound auto fluorescence at 590 nm (red) in HepG2 cells (AID 720674). An outline of the steps: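 We screened compounds on adherent HepG2 cells, incubating them for an hour at 37 C in 5% CO2 before reading emission at 590 nm under 540 nm excitation; values reflect equivalence to Rose Bengal sodium fluorescence.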
Experiment [4] in a line: qHTS assay to test for compound auto fluorescence at 535 nm (green) in HepG2 cells (AID 720675).
Experiment [5] is described as follows: qHTS assay to test for compound auto fluorescence at 460 nm (blue) in HEK293 cells (AID 720678). An outline of the steps: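 Blue read-out at excitation 405 nm and emission 460 nm follows overnight compound exposure of HEK293 cells at 37C in 5% CO2. Activity is given as auto fluorescence equivalency to triamterene.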
Experiment [6] is described as follows: qHTS assay to test for compound auto fluorescence at 590 nm (red) in HEK293 cells (AID 720679). An outline of the steps:
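Red channel, Ex/Em 540/590nm; signal expressed as equivalency to Rose Bengal sodium. HEK293, 2,000 cells/well, 10% dialyzed FBS; 23 nL compound pinned after 4-5 hr attachment; overnight 37C/5% CO2 before reading.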

Experiment [7] in a line: qHTS assay to test for compound auto fluorescence at 535 nm (green) in HEK293 cells (AID 720680).
Experiment [8] can be described thus: qHTS assay to test for compound auto fluorescence at 460 nm (blue) in HEK293 cell free culture (AID 720681). An outline of the steps:
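Blue fluorescence (Ex 405/Em 460 nm, triamterene-equivalent) was read immediately after pin transfer of compound or DMSO into medium (DMEM, 10% FBS) without cells.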

Experiment [9] is described as follows: qHTS assay to test for compound auto fluorescence at 590 nm (red) in HEK293 cell free culture (AID 720683). An outline of the steps: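 Red-channel autofluorescence of compounds in culture medium (DMEM, 10% FBS), no cells, measured at 540/590 nm. Rose Bengal sodium is the reference fluorophore for equivalence.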
The nature of experiment [10]: qHTS assay to test for compound auto fluorescence at 590 nm (red) in HepG2 cell free culture (AID 720684). The procedure, abridged: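 Steps: dispense MEM/10% FBS medium, no cells; pin compound or DMSO vehicle; read red channel, Ex/Em 540/590 nm. Output given as Rose Bengal sodium equivalents.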
A short description of experiment [11]: qHTS assay to test for compound auto fluorescence at 460 nm (blue) in HepG2 cell free culture (AID 720685). The procedure, abridged: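 Compound (23 nL) or DMSO pinned into cell-free MEM with 10% FBS; blue fluorescence read at 405/460 nm excitation/emission, expressed as auto-fluorescence equivalency to triamterene.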
Experiment [12] can be described thus: qHTS assay to test for compound auto fluorescence at 460 nm (blue) in HepG2 cells (AID 720687). The procedure, abridged:
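Blue-channel autofluorescence (Ex/Em 405/460 nm, triamterene-equivalent) was measured after 1 hr compound exposure at 37 C, 5% CO2. Cells were HepG2, plated overnight at 37 C in MEM plus 10% FBS.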

Experiment [13] can be described thus: qHTS assay for small molecule agonists of the p53 signaling pathway - cell viability (AID 651633; calls by dose curve; further: nearly all actives have a fitted effect of over 30% in size; further: potency means the concentration at half of the fitted maximal effect). An outline of the steps:
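Viability counter-read: CellTiter-Glo luminescence (30 min, room temperature) in the same p53RE-bla plates. These plates had been exposed to compounds for 16 h at 37 C.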

A short description of experiment [14]: qHTS assay for small molecule disruptors of the mitochondrial membrane potential (AID 720635). Further: potency means the concentration at half of the fitted maximal effect. The procedure, abridged: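 Mitochondrial membrane potential tracked with Mito-MPS dye, red aggregates (ex 540/em 590 nm) against green monomers (ex 490/em 535 nm). Compound treatment 1 hr at 37C, dye 30 min in HepG2.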
A short description of experiment [15]: qHTS assay to test for compound auto fluorescence at 535 nm (green) in HEK293 cell free culture (AID 720682). An outline of the steps:
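Read-out: 485/535 nm fluorescence intensity, calibrated against fluorescein. Medium only (DMEM + 10% FBS, no cells); test compound or DMSO vehicle added by pintool before plate reading.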

Experiment [16] is described as follows: qHTS assay to test for compound auto fluorescence at 535 nm (green) in HepG2 cell free culture (AID 720686).
In experiment [17] the target is Glucocorticoid receptor (Homo sapiens) (UniProt P04150). The experiment can be described thus: qHTS assay to identify small molecule agonists of the glucocorticoid receptor (GR) signaling pathway (AID 720691; active means well fitted activation curve with a large enough effect in the signal ratio in the repeat runs, not every such curve was filed as active; inconclusive means weak or mixed curves, or effect the other way; inactive means no such curve, though single readings can be large or run the other way; the % refers to the signal ratio; further: potency means the concentration at half of the fitted maximal effect). To be noted: GR-bla HeLa, beta-lactamase reporter ratio, 18 h; activation: at 62.4 µM (top of the series). An outline of the steps:
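GR-bla HeLa cells (beta-lactamase reporter under glucocorticoid response element) were plated 4 h at 37 C/5% CO2, given compounds in DMSO, and incubated 18 h at 37 C. LiveBLAzer B/G FRET substrate was added for 2 h at room temperature, then fluorescence intensity read.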

Experiment [18] shares this target. The experiment in a line: qHTS assay to identify small molecule antagonists of the glucocorticoid receptor (GR) signaling pathway (AID 720692; active means well fitted inhibition curve with a large enough effect in the signal ratio in the repeat runs, not every such curve was filed as active; inconclusive means weak or mixed curves, or effect the other way; inactive means no such curve, though single readings can be large or run the other way; the % refers to the signal ratio). An outline of the steps: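 GR-bla HeLa cells (beta-lactamase reporter under glucocorticoid response element) were pre-plated 4 h at 37 C, treated with compounds plus 5 nM dexamethasone (final) for 18 h, then read by LiveBLAzer B/G FRET fluorescence after 2 h.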

Sequence of Glucocorticoid receptor (Homo sapiens) (P04150 whole entry, looked up): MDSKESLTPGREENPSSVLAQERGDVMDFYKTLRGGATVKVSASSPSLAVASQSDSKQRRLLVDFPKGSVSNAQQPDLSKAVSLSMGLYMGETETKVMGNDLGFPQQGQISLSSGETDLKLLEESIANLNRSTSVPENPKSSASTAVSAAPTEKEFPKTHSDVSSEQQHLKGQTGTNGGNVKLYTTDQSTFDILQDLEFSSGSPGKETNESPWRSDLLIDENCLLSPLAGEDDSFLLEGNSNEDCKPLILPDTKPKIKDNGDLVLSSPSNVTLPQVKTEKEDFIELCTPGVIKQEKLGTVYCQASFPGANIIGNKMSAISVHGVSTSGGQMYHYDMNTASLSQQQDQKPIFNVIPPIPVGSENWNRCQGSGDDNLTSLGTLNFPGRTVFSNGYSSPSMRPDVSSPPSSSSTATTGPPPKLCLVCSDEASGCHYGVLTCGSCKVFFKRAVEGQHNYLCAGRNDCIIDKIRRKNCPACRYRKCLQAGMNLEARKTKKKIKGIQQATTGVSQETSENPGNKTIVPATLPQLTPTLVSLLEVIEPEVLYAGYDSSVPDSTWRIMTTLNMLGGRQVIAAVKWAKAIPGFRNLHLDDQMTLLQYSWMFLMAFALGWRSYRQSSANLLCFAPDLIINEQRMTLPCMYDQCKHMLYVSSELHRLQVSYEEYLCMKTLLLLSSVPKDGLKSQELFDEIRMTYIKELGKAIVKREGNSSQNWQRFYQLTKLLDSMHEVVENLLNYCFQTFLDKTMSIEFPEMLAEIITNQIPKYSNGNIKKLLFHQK

Take `Cc1cc(O)c2ccccc2c1O`: the Potency entry in [1], in [2], in experiment [3], in experiment [4], in experiment [5] and in experiment [6] was “inactive” throughout. In addition, the Potency result in experiment [8], in experiment [9], in experiment [10], in [11] and in experiment [12] was “inactive” throughout. Further, the compound was called inactive in experiment [7].

As for `CCCCCCCCCCC=O`, the Potency result in experiment [13], in [1], in experiment [2], in experiment [14], in [3] and in [4] was “inactive” each time. Moreover, the Potency result in experiment [5], in experiment [6], in [8], in [9], in experiment [10] and in [11] was “inactive” in each case. Further, the Potency result in experiment [16], in [12], in experiment [17] and in experiment [18] was “inactive” throughout. Moreover, the compound was classed as inactive in [7] and in experiment [15].

Regarding `CCCCCCCCCCCC(=O)NCCCN(C)C`, the Potency in [13] is 27.3 µM (active). Moreover, the Potency entry in experiment [3], in experiment [4], in experiment [5], in [6], in [8] and in experiment [9] was “inactive” each time. In addition, the Potency result in experiment [10], in experiment [11], in experiment [16] and in [12] was “inactive” in each case. Also, the compound was called inactive in experiment [7] and in experiment [15].

Take `C=CC(=O)OCC(CO)(COC(=O)C=C)COC(=O)C=C`: the Potency was 4.34 µM (active) in experiment [13]; 12.2 µM (active) and 15.4 µM (active) in experiment [1]. The Potency entry in experiment [3], in experiment [4], in [5], in experiment [6], in experiment [8] and in experiment [9] was “inactive” in each case. For the same compound, the Potency result in [10], in experiment [11], in [16] and in [12] was “inactive” throughout. For the same compound, the call in experiment [7] and in [15] was inactive.

As to `O=C(N/N=C/c1ccccc1O)c1ccncc1`, the Potency in experiment [13] was 3.76 µM (active). Besides, the Potency entry in experiment [2], in [3], in experiment [4], in experiment [5], in experiment [6] and in experiment [8] was “inactive” throughout. The Potency entry in [9], in [10] and in experiment [16] was “inactive” each time. The outcome in [7] was inactive.

As for `C[C@]12CCC(=O)C=C1CC[C@@H]1[C@@H]2[C@@H](O)C[C@@]2(C)[C@H]1CC[C@]2(O)C(=O)COC(=O)CCC(=O)O`, the Potency entry in experiment [13], in experiment [1], in experiment [2], in experiment [3], in experiment [4] and in experiment [5] was “inactive” throughout. The Potency entry in experiment [8], in experiment [9], in experiment [10], in experiment [11], in experiment [16] and in [12] was “inactive” throughout. The compound was called inactive in [7] and in experiment [15]. For the same compound, the Potency in experiment [17] is 0.848 µM [inconclusive] (active).

Take `CCCCCCCCCCCCCC[P+](CCCC)(CCCC)CCCC` (tested in a mixture with another compound): the Potency in [13] was 27.5 µM (active); in experiment [1] it was 48.9 µM (active); in [2] it was 61.5 µM (active); in experiment [14], 0.69 µM (active). Also, the Potency entry in experiment [3], in experiment [4], in [5], in [6], in experiment [9] and in experiment [10] was “inactive” throughout. Also, the Potency result in experiment [16] and in experiment [12] was “inactive” each time. Moreover, the outcome in [7] and in experiment [15] was inactive.

Turning to `Clc1ccc2n[nH]nc2c1`, the Potency result in [13], in experiment [1], in experiment [2], in experiment [3], in experiment [4] and in [5] was “inactive” each time. In addition, the Potency result in experiment [6], in experiment [8], in experiment [9], in experiment [10], in experiment [11] and in experiment [16] was “inactive” each time. Moreover, the Potency result in experiment [12] and in [17] was “inactive” throughout. Further, the compound was called inactive in [7] and in experiment [15].
